# Results as given in PubChem BioAssay AID504834 (National Center for Advancing Translational Sciences (NCATS), 2011).
# Among all 320,000 compounds or so, about 22,000 (6.9%) were called active. Inconclusive results (about 27%) are left out. Calls follow the shape of the dose curve; as a rule, active = well fitted inhibition curve with a large enough effect; inconclusive = small, poorly fitted or top-dose-only effect, or another doubt; inactive = no such curve, though single readings can be large or run the other way. For the sample, actives were picked, then their nearest neighbours and some compounds at random.
# Assay: Primary qHTS for delayed death inhibitors of the malarial parasite plastid, 96 hour incubation
# Settings: P. falciparum luciferase reporter growth; series mostly up to 28.7 µM; activity change, negative = inhibition: at the top concentration
# Method in brief: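 Luminescence readout: decreased luciferase signal marks inhibited growth of reporter-expressing P. falciparum in infected red cells (2% hematocrit, 0.05% parasitemia final), exposed to compound two generations (96 h, 37 C, 5% CO2).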
# % is scaled to controls: 0 for no effect and ±100 for the full control effect; potency is read from the fitted curve at half-maximal effect.
SMILES,"activity change, negative = inhibition",Potency
O=C(CN1CCc2cc3c(cc2C1)OCCCO3)Nc1ccccc1,47.6% (inactive),–
CCCOC(=O)CC1C(=O)NCCN1Cc1ccc(F)cc1 (stereo not given),16.3% (inactive),–
NC(=O)c1c(NC(=O)CSc2nc(N)cc(=O)[nH]2)sc2c1CCCC2,-0.481% (inactive),–
COc1ccccc1OCCOc1ccc(/C=C2\C(=N)N3N=C(C)SC3=NC2=O)cc1,21.5% (inactive),–
O=c1oc2c(CN3CCCCC3)c(O)ccc2c2c1CCCCC2,–,10.4 µM (active)
COc1cccc(N(CC(=O)NC2CCCCCC2)S(=O)(=O)c2ccccc2)c1,–,13.1 µM (active)
CC(=O)Nc1cccc(C(=O)Nc2nc(C)cs2)c1,56.8% (inactive),–
COc1ccc(CNC(=O)COc2cccnc2[N+](=O)[O-])cc1,27.4% (inactive),–
Cc1ccc(C)c(CN2CCC(CNC(=O)Nc3ccc(C)c(F)c3)CC2)c1,36.5% (inactive),–
COc1ccc(S(=O)(=O)N2CCCC(C(=O)Nc3ccc(NC(=O)c4ccccn4)cc3)C2)cc1 (stereo not given),17% (inactive),–
CCCCOC(=O)CCCc1ccc([N+](=O)[O-])cc1[N+](=O)[O-],6.22% (inactive),–
Nc1nc(NCC(=O)O)nc(N2CCCCCC2)c1[N+](=O)[O-],20.6% (inactive),–
CSCCC(NC(=O)c1ccc(Cl)cc1Cl)C(=O)NNC(=O)c1csc(N2CCOCC2)n1 (stereo not given),50.2% (inactive),–
CC(C)c1c(O)nc(SCCOc2ccc(Cl)cc2)[nH]c1=O,28.2% (inactive),–
O=C(OCCN1C(=O)c2ccccc2C1=O)Oc1ccccc1,-2.14% (inactive),–
Cc1ccc(OCC(=O)Nc2ccccc2C(=O)NC2CC2)cc1C,3.06% (inactive),–
CC1Cc2ccccc2N1C(=O)CSc1nnc(-c2ccc(S(=O)(=O)N3CCCC3)cc2)n1C (stereo not given),-27.2% (inactive),–
Cc1ccc(C(=O)NCC(=O)OCc2nnc(-c3ccccc3)o2)cc1,-23.8% (inactive),–
Cn1c(=O)c2c(nc(N3CCCCCC3)n2CC(=O)c2ccc(Br)cc2)n(C)c1=O,23.4% (inactive),–
O=S(=O)(c1ccc(Br)cc1)N1CCC(c2nc3ccccc3[nH]2)CC1,36.7% (inactive),–
O=C(NCCc1ccccc1)C1CCC(Cn2c(=O)c3ccccc3n(Cc3cccnc3)c2=O)CC1 (stereo not given),–,6.57 µM (active)
CN(C)CCCN=Cc1c(O)n(Cc2ccco2)c(=O)[nH]c1=O,-6.3% (inactive),–
Cc1cccc(NC(=S)NCCc2ccc(Cl)cc2)c1C,0% (inactive),–
COc1ccc(/C=N/OCc2ccccc2C#N)c(OC)c1,135% (inactive),–
CCOc1ncccc1C(=O)OCC(=O)c1c[nH]c2ccccc12,-114% (inactive),–
CNS(=O)(=O)c1cccc(C(=O)OCC(=O)N2c3ccccc3NC(=O)C2(C)C)c1,-26.3% (inactive),–
Cc1ccc(C(=O)NCC(=O)O)cc1S(=O)(=O)N1CCCCC1,-3.2% (inactive),–

SMILES,"activity change, negative = inhibition",Potency
CCOc1ccc(NC(=S)N2CCC(N(C)CC3CCCO3)CC2)cc1 (stereo not given),–,11.7 µM (active)
COc1cc(C2C(C#N)=C(C)NC3=C2C(=O)CC(C)(C)C3)ccc1O (stereo not given),-20.7% (inactive),–
Cn1ccc(=Nc2ccc(NC(=O)c3ccc(N=c4ccn(C)c5ccc([N+](=O)[O-])cc45)cc3)cc2)cc1,–,0.165 µM (active)
COc1ccc(-c2c(C#Cc3ccccc3)c3ccccc3n2C)cc1,–,6.57 µM (active)
Cn1c(=O)c2c(n(Cc3ccccc3)c1=O)NC(=O)C2CC(=O)N1CCc2ccccc2C1 (stereo not given),–,11.7 µM (active)
Cc1ccc(N2CC(C(=O)N3CCC4(CC3)CC(=O)c3ccccc3O4)CC2=O)cc1C (stereo not given),–,11.7 µM (active)
COc1ccccc1N1CCN(CC(=O)NC(=O)NCc2ccco2)CC1,27.5% (inactive),–
Cc1ccc(C)c2[nH]c(=O)c(CN(Cc3cccnc3)C(=S)NCc3ccco3)cc12,–,3.7 µM (active)
O=S(=O)(Nc1cccc(Oc2ccc(Cl)cc2)n1)c1ccc(F)cc1,5.23% (inactive),–
O=C(NCCCn1ccnc1)c1ccccc1F,-19.5% (inactive),–
Cc1noc(C)c1C(=O)NCC1COc2ccccc2O1 (stereo not given),12.1% (inactive),–
O=C(O)c1ccc(OCC2CCCO2)cc1 (stereo not given),-21.2% (inactive),–
Cc1nc(N)sc1N=Nc1c(C)n(C)n(-c2ccccc2)c1=O,22.2% (inactive),–
O=C(c1c(F)cccc1Cl)N1CCN(c2ccccn2)CC1,0.71% (inactive),–
CC1(C)SC2c3ccccc3C(=O)N2[C@@H]1C(=O)NCc1ccco1 (stereo not given in full),–,5.22 µM (active)
Cc1ccc(S(=O)(=O)N2CCN(C(=O)c3cccs3)CC2)cc1,22.6% (inactive),–
COc1cccc(CN(C)CC(=O)NCc2ccccc2Cl)c1OC,-23.3% (inactive),–
O=C(CSc1nc2ccccc2[nH]1)c1cccs1,5.77% (inactive),–
Cn1c(=O)[nH]c(=O)c2c1nc(CN(Cc1ccccc1)Cc1ccccc1)n2CCN1CCOCC1,17.7% (inactive),–
COc1ccc(Cc2nnnn2CC(=O)O)cc1,–,1.65 µM (active)
Nc1nc(-c2ccccc2)cc(-c2ccccc2)n1,6% (inactive),–
O=C(CN1CCN(c2ccc(F)cc2)CC1)Nc1ccccc1,-8.75% (inactive),–
O=C(CSc1nc2[nH]c(=O)[nH]c(=O)c2s1)Nc1cccc(F)c1,1.82% (inactive),–
O=C(COc1cccc(-n2cnnn2)c1)NCCC1=CCCCC1,–,10.4 µM (active)
CCOC(=O)c1[nH]cnc1C(=O)Nc1ccccc1C,-23.1% (inactive),–
CC(C)(C)c1ccc(Cn2nnc3c(=O)[nH]c(C4CCCN(C(=O)c5ccco5)C4)nc32)cc1 (stereo not given),34.8% (inactive),–
Cc1cnc(C)c(N2CCN(C(=O)C3CCC(=O)N(CCc4cccc(F)c4)C3)CC2)n1 (stereo not given),–,14.7 µM (active)

SMILES,"activity change, negative = inhibition",Potency
Cc1onc(-c2c(Cl)cccc2Cl)c1C(=O)NNC(=O)c1c(-c2c(Cl)cccc2Cl)noc1C,–,8.28 µM (active)
Cc1ccc(Nc2nc(N3CCOCC3)nc(N3CCOCC3)n2)cc1Cl,-16.3% (inactive),–
c1ccc(-c2cnc(CN3CCN(c4ccccc4)CC3)o2)cc1,32% (inactive),–
Cc1ccc(-n2c(N)c(C(=O)N3CCOCC3)sc2=S)c(C)c1,83.6% (inactive),–
COc1ccc(OCC(=O)Nc2ccc(N3CCC(C)CC3)cc2)cc1,15.5% (inactive),–
CC(=O)Nc1ccc(-c2nc3ccccc3o2)cc1,-22.4% (inactive),–
C=CCn1c(SCc2ccccc2)nc2c1c(=O)[nH]c(=O)n2C,-26.5% (inactive),–
Cc1ccc(NC(=O)CN2CCc3ccccc3C2)cc1C,-4.43% (inactive),–
COC(=O)c1ccc(NC(=O)CSc2nncn2-c2cccnc2)cc1,-14.8% (inactive),–
Cc1ccc(C)c(N2CCN(C(=O)CCCCn3c(=O)[nH]c4ccccc4c3=O)CC2)c1,8.49% (inactive),–
Cc1cc(=O)n2nc(N3CCCC(C(=O)N4CCN(C)CC4)C3)sc2n1 (stereo not given),42.1% (inactive),–
CCC1(C)Cc2c(sc3nc(SC)[nH]c(=O)c23)CO1 (stereo not given),–,9.28 µM (active)
COc1cccc(C(=O)Nc2nnc(S(=O)(=O)N3CCCCC3)s2)c1,39.1% (inactive),–
COc1ccc(-n2ncc3c(SCC(=O)NNC(C)=O)ncnc32)cc1,39.1% (inactive),–
Cc1ccc2nc(-c3cccc(Br)c3)cc(C(=O)Nn3cnnc3)c2c1,-3.98% (inactive),–
CC(C)(Oc1ccc(Cl)cc1)C(=O)OCC(=O)NCCc1ccc(S(N)(=O)=O)cc1,9.46% (inactive),–
Cc1cccc(N2CCN(c3ccc(C(N)=O)cc3[N+](=O)[O-])CC2)c1C,23.7% (inactive),–
NC(=O)c1ccc(CN2CCC(Cc3ccccc3)CC2)cc1,-16.8% (inactive),–
O=C(O)c1cccc2c1C(=O)N(C1CCCC1)C2,5.46% (inactive),–
CCc1ccc2c(c1)C(c1ccc([N+](=O)[O-])cc1)=NNC(c1ccccc1)=N2,12.3% (inactive),–
COc1ccccc1N1CCN(C(=O)CSc2ncnc3c2cnn3-c2ccc(C)c(C)c2)CC1,3.67% (inactive),–
Cc1cccc(C)c1NC(=O)CNC(=O)c1c(C)nn(-c2ccccc2)c1C,-4.55% (inactive),–
CC(=O)Nc1cccc(Nc2nc(-c3cccs3)nc3ccccc23)c1,–,9.28 µM (active)
Cc1ccc(NC(=O)c2cnc(SCC(=O)NCC3CCCO3)n(C)c2=O)cc1 (stereo not given),38% (inactive),–
Cc1nnc2n1N=C(c1ccc3c(c1)NC(=O)CO3)CS2,-25.6% (inactive),–
Cc1ccc(Cc2nnc(SCC(=O)Nc3ccccc3C)[nH]c2=O)cc1,-9.18% (inactive),–
COc1ccc(Cn2c(=S)[nH]c3cc(C(=O)N4CCCCC4)ccc3c2=O)cc1,9.86% (inactive),–

SMILES,"activity change, negative = inhibition",Potency
COc1ccc(-c2oc3ncnc(NCCCO)c3c2-c2ccc(OC)cc2)cc1,–,2.08 µM (active)
COc1ccc(CCNC(=O)c2nnc(CS(=O)(=O)c3ccccc3)o2)cc1OC,21.2% (inactive),–
O=C(O)CC(c1ccccc1F)N1Cc2ccccc2C1=O (stereo not given),18.9% (inactive),–
O=C(NCCS(=O)(=O)NCc1ccc(F)cc1)c1ccccc1,0.0784% (inactive),–
O=C(O)C1=NN(c2c(F)c(F)cc(F)c2F)C(=O)CC1,20.6% (inactive),–
CC(=O)c1ccc(NC(=O)C2CC(=O)Nc3nc4ccccc4n32)cc1 (stereo not given),5.37% (inactive),–
Fc1ccccc1N=C1Nc2cccc3cccc1c23,5.56% (inactive),–
NC(=O)COC(=O)/C=C/c1ccc2ccccc2n1,0.945% (inactive),–
COc1ccc(CCN=C2SCC(=O)N2C)cc1OC,128% (inactive),–
COC(=O)C1(C)CC1(c1ccccc1)c1ccccc1 (stereo not given),-11.4% (inactive),–
CCOc1ccccc1C1CC(c2cccc(NS(C)(=O)=O)c2)=NN1C(=O)c1ccccc1 (stereo not given),–,13.1 µM (active)
O=C(CSc1ccc(-c2ccc(Br)cc2)nn1)NCC1CCCO1 (stereo not given),-3.49% (inactive),–
Cc1c(C)n2c(SCC(=O)N3CCCC3)nnc2[nH]c1=O,13.1% (inactive),–
Cc1cccc(C(=O)OCC(=O)Nc2ccc(F)cc2)c1,24.1% (inactive),–
COc1cccc(Nc2nnc(SCC(=O)N3CC(=O)Nc4ccccc43)s2)c1,–,4.65 µM (active)
COc1ccc(NC(=O)C2CCCN(S(=O)(=O)c3cccc4cccnc34)C2)cc1OC (stereo not given),–,10.4 µM (active)
Cc1nc2ccc(S(=O)(=O)NC(C(=O)N3CCCCCC3)C(C)C)cc2s1 (stereo not given),-2.11% (inactive),–
CN1C(C(=O)NCC2CC2)CC2Cn3c(nc4ccccc43)C21 (stereo not given),56.6% (inactive),–
COc1ccccc1CNC(=O)Cn1cc2c(n1)CCCC2,8.68% (inactive),–
CCSc1nc2c(c(=O)[nH]1)C(c1cccnc1)C(C(=O)OC(C)C)=C(C)N2 (stereo not given),–,1.31 µM (active)
Cc1ccc(NC(=O)COC(=O)C2C3CC4OC(=O)C2C4C3)cc1Cl (stereo not given),0.766% (inactive),–
CC(=O)Nc1ccc(S(=O)(=O)N2CCC(C(=O)N[C@@H](Cc3ccccc3)C(=O)O)CC2)cc1,16.2% (inactive),–
CCC(C)NC(=O)C1c2ccccc2C(=O)N1Cc1ccccc1 (stereo not given),3.04% (inactive),–
O=C(Nc1n[nH]c(C(F)(F)F)n1)c1cccs1,41.7% (inactive),–
